Data on 60 compounds can be found in ChEMBL document CHEMBL3988442, “University of Dundee, Small-Polar-MMV Screening Library” (2021).

The subject of the experiment is Trypanosoma brucei. Kind of experiment: Trypanosoma brucei 72 hour study. It is filed as functional, organism-based. Also on record: scale not given: in the data most compounds retested in dose-response had high values.

The structures appear in SMILES notation. About 960 (1.5%) of roughly 66,000 compounds showed an effect of 50% or more. The sample as a whole holds a higher share of strong results than the screen did.

Regarding `CCOCCCNC(=O)CCCC(=O)n1nc(C)c2ccccc21`, the “Percent Effect” value (30 µM, 30.03 µM) is given as -9.537%. For `COCCCNC(=O)CCn1ncc2c(Cl)cccc21`, the “Percent Effect” value (30.3 µM, […]) was -21.64%. `COCCCNC(=O)CCn1nc(C)c2ccccc21`: the “Percent Effect” value (30 µM, 30.03 µM) amounted to 61.88%.

In the case of `Nc1ccc(C(=O)N2CCCC(C(=O)CCc3ccccc3)C2)cn1` (stereo unspecified), the “Percent Effect” value (30 µM, 30.03 µM) worked out at 42.45%. On the same count and under the same terms, as for `Cn1cc(N2CC3(CCN(Cc4ccoc4)CC3)OCC2=O)cn1.O=C(O)C(F)(F)F`, the figure is -14.91%.

Turning to `CCOC(=O)c1n[nH]cc1-c1cncn1CCn1nc(C)c(C)c1C.Cl`, the “Percent Effect” value (30.3 µM, […]) is -11.29%.

Take `Cc1ncsc1C(=O)NC1CCN(CC(=O)N(C)c2ccccc2)CC1`: the “Percent Effect” value (30 µM, 30.03 µM) worked out at 32.24%. Consider `Cc1ncsc1C(=O)NC1CCN(CC(=O)NCc2ccccc2)CC1`, for which the “Percent Effect” value (30 µM, 30.03 µM) was determined as 57.29%.

`Cc1ncsc1C(=O)NC1CCN(CC(N)=O)CC1`: where the note is “30.3 µM, […]”, the “Percent Effect” value came to 10.5%. Same read-out and setting: as for `O=C(c1coc(COc2cccc3cnccc23)n1)N1CCCCCC1`, the figure is -73.19%; as for `O=C(c1coc(COc2cccc3cnccc23)n1)N1CCSCC1`, -189.8%. The same measure, in the same setting: as for `CC1CCCCN1C(=O)c1coc(COc2cccc3cnccc23)n1` (stereo unspecified), the figure is 103.3%. Consider `Cc1noc(Cl)c1CCC(=O)N1CCN(c2ncccn2)CC1`, for which, where the note is “30 µM, 30.03 µM”, the “Percent Effect” value is reported as -22.8%.

For `Cc1cccc(N2CCN(C(=O)CCc3c(C)noc3Cl)CC2)c1`, under “30.3 µM, […]”, the “Percent Effect” value turned out to be 55.23%. Same read-out and setting: the same measure for `Cc1noc(Cl)c1CCC(=O)N1CCN(c2ccccc2)CC1`: 16.11%. In the case of `CN(CCC(O)c1ccccc1)Cc1nc(-c2ccccc2)no1` (stereo unspecified), the “Percent Effect” value (30.3 µM, […]) is -13.82% and the “Percent Effect” value (10 mM, 10 mM as filed; unlikely as a test dose) is -49.39%. Take `CC(C)CN1CCC2(C1)CN(S(=O)(=O)c1cn(C)cn1)C2.O=C(O)C(F)(F)F.O=C(O)C(F)(F)F`: where the note is “30.3 µM, […]”, the “Percent Effect” value is -13.21%. The same measure, in the same setting: the same measure for `COc1ccccc1CN1CCC(c2nn(CCN)c3nccnc23)C1` (stereo unspecified): 99.59%; for `NCCn1nc(C2CCN(Cc3ccccc3Cl)C2)c2nccnc21` (stereo unspecified): 22.22%. The same measure, in the same setting: the same measure for `Cc1ccccc1CN1CCC(c2nn(CCN)c3nccnc23)C1` (stereo unspecified): 24.84%. `COCC(=O)N1C[C@@H]2CCCO[C@@H]2[C@H](N(C)Cc2ccco2)C1.O=C(O)C(F)(F)F`: the “Percent Effect” value (30 µM, 30.03 µM) is on record as -11.7%. Consider `O=C(O)C(F)(F)F.O=C1N(Cc2cccc(F)c2)CCC12CCN(c1ccccn1)CC2`, for which the “Percent Effect” value (30.3 µM, […]) is listed as -2.034%. The same measure, in the same setting: the same measure for `CNCC[C@H]1CC(C)(C)Oc2ccc(OC)cc21`: -16.4%.

As for `CNCC[C@H]1CC(C)(C)Oc2ccc(OCC3CC3)cc21`, under “30.3 µM, […]”, the “Percent Effect” value was 86.36%. On the same count and under the same terms, the same measure for `COc1ccc2c(c1)[C@@H](CCNC(C)=O)CC(C)(C)O2`: -14.03%. As to `CN(C)c1nc2c(c(N3CCC4(CC3)CNC(=O)C4)n1)CCCC2`, the “Percent Effect” value (30 µM, 30.03 µM) is reported as 23.78%. The same measure, in the same setting: the same measure for `CN(C)c1nc2c(c(N3CCCC4(CC3)CNC(=O)O4)n1)CCCC2` (stereo unspecified): 52.4%; for `Cc1nc(N(C)C)nc(N2CCC3(CC2)CNC(=O)O3)c1C`: -29.71%; for `CN(C)S(=O)(=O)N1C[C@@H](OCc2cccnc2)[C@H]2OCCC[C@H]21.O=C(O)C(F)(F)F`: -11.52%. For `CN(Cc1cccc(OC(F)F)c1)Cc1nc2c(cnn2C)c(=O)[nH]1`, the “Percent Effect” value (30.3 µM, […]) is recorded as -25.39%.

As to `CN(CCS(=O)(=O)c1cc(Cl)ccc1Cl)CC(N)=O`, the “Percent Effect” value (30 µM, 30.03 µM) is recorded as -15.71%.

Turning to `CN(CCS(=O)(=O)c1cc(Cl)ccc1Cl)CC(=O)Nc1ccc(F)cc1`, the “Percent Effect” value (30 µM, 30.03 µM) is 64.98%. The same measure, in the same setting: the same measure for `CN(CCS(=O)(=O)c1cc(Cl)ccc1Cl)CC(=O)Nc1cccc(F)c1`: -17.26%. Regarding `CC(=O)NC[C@]1(O)CCN(C(=O)c2ccc3c(c2)OCO3)C[C@H]1O`, the “Percent Effect” value (30.3 µM, […]) is recorded as -26.03%. With `c1cc2cc[nH]c2c(CC2CN(Cc3cscn3)C2)n1`, the “Percent Effect” value (30.3 µM, […]) is -15.51%. Consider `Cc1cnc(N2CCOCC3(CCN(c4ccccn4)C3)C2)nc1.O=C(O)C(F)(F)F.O=C(O)C(F)(F)F` (stereo unspecified), for which the “Percent Effect” value (30 µM, 30.03 µM) was -35.16%.

For the compound `CC(=O)NCC(=O)N1CCC2(CC1)C(=O)N(CC1CC1)c1ccccc12`, for the setting “30.3 µM, […]”, the “Percent Effect” value was -5.541%. As for `CN(C)C1CCCN(C(=O)c2cccc(-c3ncc[nH]3)c2)CC1` (stereo unspecified), for the setting “30 µM, 30.03 µM”, the “Percent Effect” value is given as -3.463%.

With `CN(C)[C@H]1CCCCN(C(=O)c2cccc(-c3cccc(F)c3)c2)C1`, the “Percent Effect” value (30 µM, 30.03 µM) was determined as 59.87%. Regarding `CN(C)[C@H]1CCCCN(C(=O)c2cccc(N3CCS(=O)(=O)CC3)c2)C1`, the “Percent Effect” value (30 µM, 30.03 µM) is given as 11.69%.

Turning to `CCC(C)CNc1ccc2oc(COC)nc2c1` (stereo unspecified), the “Percent Effect” value (30 µM, 30.03 µM) stood at 94.42%. Turning to `COCc1nc2cc(NCc3ccncc3)ccc2o1`, the “Percent Effect” value (30 µM, 30.03 µM) turned out to be 16.85%. Still for that read-out and setting: the same measure for `COCc1nc2cc(NCc3ccc(C)o3)ccc2o1`: 13.96%. Regarding `Cc1cccc(C(=O)N2CCN(CCC(C)C)CC2)n1`, the “Percent Effect” value (30.3 µM, […]) is given as -20.29%.

As to `CCCN1Cc2nc(N3CCCC3)ncc2C1=O`, under “30 µM, 30.03 µM”, the “Percent Effect” value stood at 35.2%. On the same count and under the same terms, the same measure for `Cc1nnc2ccc(N3CCC4(CCOC4)C3)nn12` (stereo unspecified): -17.43%; for `c1ccc(-c2nnc3ccc(N4CCC5(CCOC5)C4)nn23)cc1` (stereo unspecified): 81.34%.

As for `FC(F)c1nnc2ccc(N3CCC4(CCOC4)C3)nn12` (stereo unspecified), the “Percent Effect” value (30 µM, 30.03 µM) is recorded as -51.53%. For `c1cc(-c2n[nH]cc2-c2ccnc(N3CCCCCC3)n2)ccn1`, under “30.3 µM, […]”, the “Percent Effect” value is listed as 36.75%. Consider `Cc1nc(-c2ccccc2F)sc1C(=O)N1CCN(C)CC1`, for which, for the setting “30 µM, 30.03 µM”, the “Percent Effect” value was determined as 37.21%. Turning to `CCOC(=O)N1CCN(C(=O)c2sc(-c3ccccc3F)nc2C)CC1`, under “30 µM, 30.03 µM”, the “Percent Effect” value came out at 51.23%. `CC(=O)N1CCN(C(=O)c2sc(-c3ccccc3F)nc2C)CC1`: under “30 µM, 30.03 µM”, the “Percent Effect” value is given as -46.44%. As to `CC(=O)N1CCO[C@H]2[C@H](OCCCn3cccn3)CC[C@@H]21.O=C(O)C(F)(F)F`, the “Percent Effect” value (30.3 µM, […]) is given as -5.128%.

Take `COc1cccc(CN(Cc2ccco2)Cc2cnc(C)n2C)c1.O=C(O)CC(O)(CC(=O)O)C(=O)O`: where the note is “30.3 µM, […]”, the “Percent Effect” value was 15.04%. In the case of `CN1C[C@@H](C(=O)N(C)C)[C@@]2(CCc3ccccc3C(=O)N2)C1.Cl`, the “Percent Effect” value (30.3 µM, […]) was -15.68%. Take `CNc1nc(C)c(C(=O)N2CCCCC2CN2CCCCCC2)s1` (stereo unspecified): under “30 µM, 30.03 µM”, the “Percent Effect” value is 17.59%. For the compound `O=C(O)C(F)(F)F.O=C(O)C(F)(F)F.O=C(c1n[nH]c2c1CN(C1CCOC1)CC2)N1CCOCC1` (stereo unspecified), the “Percent Effect” value (30.3 µM, […]) worked out at 0.9809%. The same measure, in the same setting: as for `CN(C)CCN1C(=O)CCCC12CCCN(C(=O)c1ccncc1)C2.O=C(O)C(F)(F)F.O=C(O)C(F)(F)F` (stereo unspecified), the figure is -7.261%; as for `CN(C)CCN1C(=O)CCC12CCN(C(=O)c1cccnc1)CC2.O=C(O)C(F)(F)F.O=C(O)C(F)(F)F`, 75.6%. Consider `CN(C)CCN1C(=O)CCC12CCCN(C(=O)c1cccnc1)CC2.O=C(O)C(F)(F)F.O=C(O)C(F)(F)F` (stereo unspecified), for which the “Percent Effect” value (30.3 µM, […]) is -25.41%.
